The supplement of paper PMC6555819

Tests used:
Experiment in all cases: PBM binding z-score (relative to random genomic background probes); higher = stronger binding; sequences stand for … in GC…GCGATTGACAGCGTAGAATGAAGG
[1] = system: FXR:RXRa (NR concentration 270 nM, RXRa partner concentration 90 nM)
Outline: (§1)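 Custom Agilent 4×180K protein-binding microarrays carried double-stranded probes, each with a 34-nt variable region. These regions held direct-repeat seeds, single-nucleotide variants, half-site ablations and random human genomic background sequences. Ligand-free nuclear receptor dimers were incubated on the arrays for 1 h, antibodies against each partner (one per run) detected binding, and scanned fluorescence was regression-normalized. Binding z-scores take the random background probes as reference.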

[2] = system: LXRa:RXRa (NR concentration 270 nM, RXRa partner concentration 90 nM)
Outline: as §1

[3] = system: LXRa homodimer (NR concentration 270 nM)
Outline: as §1

[4] = system: LXRb:RXRa (NR concentration 270 nM, RXRa partner concentration 90 nM)
Outline: as §1

[5] = system: LXRb homodimer (NR concentration 270 nM)
Outline: as §1

[6] = system: PPARa:RXRa (NR concentration 270 nM, RXRa partner concentration 90 nM)
Outline: as §1

[7] = system: PPARg:RXRa (NR concentration 180 nM, RXRa partner concentration 90 nM)
Outline: as §1

[8] = system: PPARg:RXRa 270nM:90nM, anti-RXR (NR concentration 270 nM, RXRa partner concentration 90 nM)
Outline: as §1

[9] = system: PPARg:RXRa 30nM:10nM, anti-RXR (NR concentration 30 nM, RXRa partner concentration 10 nM)
Outline: as §1

[10] = system: PPARg:RXRa 90nM:30nM, anti-RXR (NR concentration 90 nM, RXRa partner concentration 30 nM)
Outline: as §1

[11] = system: PPARg:RXRa DBDmut IVT, anti-RXR (DBD mutation: RXRa K156A/R161A, NR concentration 270 nM, RXRa partner concentration 90 nM)
Outline: as §1

[12] = system: PPARg:RXRa IVT, anti-PPARg (NR concentration 270 nM, RXRa partner concentration 90 nM)
Outline: as §1

[13] = system: PPARg DBDmut:RXRa IVT, anti-PPARg (DBD mutation: PPARg1 K132A/R137A, NR concentration 270 nM, RXRa partner concentration 90 nM)
Outline: as §1

[14] = system: PPARg DBDmut IVT, anti-PPARg (DBD mutation: PPARg1 K132A/R137A, NR concentration 270 nM)
Outline: as §1

[15] = system: PPARg homodimer (NR concentration 180 nM)
Outline: as §1

[16] = system: PXR:RXRa (NR concentration 270 nM, RXRa partner concentration 90 nM)
Outline: as §1

[17] = system: PXR homodimer (NR concentration 270 nM)
Outline: as §1

[18] = system: RARa:RXR (NR concentration 270 nM, RXRa partner concentration 90 nM)
Outline: as §1

[19] = system: RARa homodimer (NR concentration 270 nM)
Outline: as §1

[20] = system: RARb:RXRa (NR concentration 270 nM, RXRa partner concentration 90 nM)
Outline: as §1

Sequence	PBM binding z-score [1]	PBM binding z-score [2]	PBM binding z-score [3]	PBM binding z-score [4]	PBM binding z-score [5]	PBM binding z-score [6]	PBM binding z-score [7]	PBM binding z-score [8]	PBM binding z-score [9]	PBM binding z-score [10]	PBM binding z-score [11]	PBM binding z-score [12]	PBM binding z-score [13]	PBM binding z-score [14]	PBM binding z-score [15]	PBM binding z-score [16]	PBM binding z-score [17]	PBM binding z-score [18]	PBM binding z-score [19]	PBM binding z-score [20]
CCTCGGAAGACAGAAGGTCAGAGCTGTCCGCTTT	0.995	1.6	0.422	1.25	-0.462	1.69	-0.302	0.238	-0.803	-0.38	-0.276	-0.376	-1.12	-1.96	1.82	1.38	-0.0252	1.89	0.512	2.33
ACTCTTAGTTGACTTAGGGCAACCGATACGACGC	0.556	0.443	0.285	0.398	0.941	0.448	0.905	0.0993	0.38	0.299	0.723	0.491	1.1	1.39	0.782	0.578	0.291	0.777	0.704	1.04
TCGCCTAGGTCATGCGGGCCAGTATAGTGTCGGC	4.09	2.65	0.228	1.72	-0.926	3.47	1.56	2.12	1.32	1.71	2.3	2.74	-0.0945	-0.593	0.827	1.45	-0.348	2.59	-0.685	3.87
CAAACTAGGTCAAGGTCCAAGTCGGTTTGTGCCA	3.75	2.44	0.225	1.55	-0.00943	5.05	8.9	7.5	6.37	7.89	8.66	8.37	3.91	1.65	2.64	1.63	-0.0807	2.31	0.849	4.18
AGTCAAAGTTCACCTAGGTAACGTAAGATATGCT	6.25	5.63	3.58	3.92	1.2	4.94	7.15	6.41	3.81	5.63	1.22	4.08	1.35	1.84	2.06	4.76	3.76	3.95	1.51	4.99
AGAATGAGGTTAAGATCAGGGAGACAGAATACAT	2.07	1.66	0.293	1.69	-0.0325	3.31	2.15	2.29	0.947	1.62	3.04	2.59	1.8	0.747	0.955	1.26	0.933	1.95	0.709	1.91
TCTTGTAGATCAGCAGGTTAAGAATGCTGGCCAA	-0.0205	0.0347	-0.38	0.151	-0.573	0.607	-0.224	1.26	2.68	2.04	1.36	0.428	-0.195	-0.491	0.12	0.00264	-0.0255	0.239	-0.0617	0.12
CCTTACGGGTTAAGGTTATAGCACGGGTGGTACG	1.55	1.38	-0.0602	1.09	-0.11	2.09	1.12	1.61	0.309	1.09	0.0868	0.867	-0.169	-0.202	0.702	1.16	0.325	1.85	0.517	1.8
GCTGCTAGGTCAGGTTGGTCAGGTAACGGGTACG	1.37	0.789	-0.109	0.63	0.124	1.5	0.626	0.972	-0.553	0.573	2.86	2.24	-0.63	-0.722	0.641	0.475	-0.529	0.834	-0.052	3.15
TCAGACAGGAGAAGGTAACTCAGGTACGCAGTCG	0.934	1.47	-0.171	0.452	-0.646	0.384	0.666	1.78	3.37	2.69	2.06	-0.153	-0.44	-0.387	0.0505	0.125	-0.21	0.759	0.536	0.225
CAAACTAGCTCACCGGAAGGTCAAAGTCCGCATG	2.99	3.06	3.46	3.43	1.02	3.16	0.628	1.58	0.364	0.774	0.993	1.36	-0.25	0.542	2.25	3.37	1.23	3.64	0.685	3.17
CGTACAAGGTCAGCAGGTCAGTGAAAGCGACGTG	6.31	4.3	0.745	3.29	-0.00943	5.32	5.54	5.17	1.99	3.64	3.86	4.79	1.35	0.315	3.51	3.82	0.382	5.17	1.11	5.23
TGAATGAGGTTAAAGATCAGGGAACGTGGCGTCG	3.08	2.42	-0.304	1.71	0.375	4.63	5.54	6.57	4.6	6.57	2.04	3.27	0.612	0.495	1.15	1.99	0.0833	3.37	0.135	1.97
TCTGCTAGGTCAACGATGGTCAGCTTATCTGCTA	3.6	2.98	-0.083	1.77	-0.302	3.38	2.43	3.06	2.06	2.59	4.15	4.27	2.31	1.16	0.812	1.76	-0.682	2.5	-0.672	4.22
TCTAGCCGGCCAGAGGGTCACTCAAGAGGTACGG	1.12	0.885	-0.666	1.07	-1.11	2.03	0.575	1.57	1.39	1.44	0.224	-0.0177	-0.893	-1.23	0.24	1.48	-0.354	2.24	-0.43	2.08
CAAACTAGGTAAAGGTCAAAGTCGGTTTGTGCCA	6.46	6.21	5.75	5.55	2.15	6.23	7.83	7.43	6.03	7.54	6.36	6.65	4.01	1.08	4.48	5.72	2.28	6.09	1.6	4.99
CAAACTAGGTCACAGAGGTCAGAGTCCGTGCGTA	6.35	5.23	4.71	4.72	0.859	6.11	9.99	7.88	6.14	7.84	8.64	9.29	2.49	1.4	4.05	5.59	7.79	5.97	1.84	5.11
ACTATTAGTTGAGACGAGCGCAACCGATAGGTTG	-0.41	-0.534	-0.214	-0.638	-0.159	-0.642	0.477	-0.52	-0.422	-0.414	-0.504	-0.34	0.343	0.844	-0.155	-0.542	0.00515	-0.474	-0.207	-0.278
CGTCCAAGGTCAGTAGGTCAGTGAAAGCGACGTG	4.68	3.18	0.336	2.78	0.0496	5.1	6.2	6	2.74	4.9	5.03	6.09	0.33	0.924	4.32	3.23	0.64	4.46	1.39	5
TCAGACAGGTGAAAGTAACTCAGGTACGCAGTCG	0.453	0.738	-0.345	0.85	-0.276	1.32	0.821	2.21	4.08	2.92	2.49	1	0.398	0.588	0.14	0.584	0.498	0.768	0.295	0.907
TATACAGGGTTAAAGGCCAGAGTACGAATGTCGA	2.5	2.59	0.356	1.91	0.834	3.84	5.07	5.44	3.04	4.7	0.697	2.95	1.23	1.68	1.75	1.82	0.41	2.44	0.668	2.13
ATAGGTAGGTTAAGGGTCATTCAGGTTGGTTCGC	5.35	5.02	3.31	4.83	2.47	5.86	9.73	8.69	8.35	9.51	3.71	5.35	3.33	1.88	4.75	5.63	3.61	6.1	3.3	3.83
ATCTCTAGGTAAGCAAGTTCAGTGAATGCCGAAC	0.021	0.323	0.32	-0.00291	0.392	0.496	0.0727	0.538	0.367	0.23	1.64	1.7	0.134	-0.0297	0.55	1.37	1.12	0.257	0.268	0.858
GGAACGAGGGCATTCGAGTTGATAGGATGGCGAT	1.38	1.66	-0.255	-0.172	-0.504	1.12	1.01	0.531	-0.182	-0.00549	2.57	2.23	-0.409	-0.611	0.00316	3.7	1.31	0.433	-0.456	1.75
TCTTGTAGATCAAAGGTGAAGAAAGCCGAAGCCT	0.848	1.05	-0.533	0.994	-0.372	4.04	7.41	7.96	7.36	9.05	2.96	3.53	-0.0532	0.112	0.161	0.885	-0.554	1.86	-0.538	1.49
GCGACTGGGGCAAAGCAGTTTACCATAAGGTTGG	-0.303	-0.296	-0.507	-0.071	-1.21	0.822	1.17	1.31	-0.433	0.756	4.75	3.5	0.0777	-0.489	0.131	0.655	-0.386	-0.18	-0.418	0.776
ATCGAAAGGTCGACGAGGTGGGTATACACCGTTT	3.58	3.27	0.14	2.55	0.209	4.1	2.2	2.89	0.706	1.6	0.15	1.75	0.733	1.26	1.34	2.6	0.341	2.98	-0.0132	3.68
CCTACTGGGCCACGAACGGTCATTGATTCAGTGA	0.0231	1.38	0.691	-0.0702	-0.838	0.858	1.47	1.36	-0.262	0.515	5.64	4.88	-0.4	-0.69	0.254	-0.201	-0.435	0.0689	-0.329	1.42
AGAATGAGGTTAGGATCAGGGAAACAGAATACAT	0.875	0.506	-0.0173	1.16	0.0197	2.19	1.11	1	0.649	0.78	1.28	1.5	1.12	0.953	1.27	0.668	0.603	0.932	1.08	1.37
